# Source: PubChem BioAssay
# Compounds with a hit are over-represented: about 7.9% of the library has one in this group of screens.
# HT1080NT lethal: qHTS for induction of synthetic lethality in tumor cells producing 2HG: qHTS for the HT-1080-NT fibrosarcoma cell line; 1.6% of 360,000 active; AID 686970, 2013; HT-1080-NT fibrosarcoma viability, CellTiter-Glo ATP luminescence, 48 h; Potency, µM (top dose mostly 46.1 µM), for inactives: at the highest dose activity, negative = less viability, actives largely listed as cytotoxic;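 also: NT is the 2HG producing partner of a matched IDH1 knockdown line; 0% = DMSO-treated cells and -100% = media-only wells without cells; nearly all actives have a fitted effect of over 55% in size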
#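 Toxicity toward the 2HG-producing NT line was scored as %Activity, normalised to DMSO and no-cell wells, from CellTiter-Glo luminescence after 48 hours' treatment.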
# SW480 rereplic: A quantitative high throughput screen for small molecules that induce DNA re-replication in SW480 colon adenocarcinoma cells. SW480 DNA re-replication, Hoechst DNA content imaging, 48 h. Potency, µM (top dose mostly 46.1 µM), inactives show top-dose re-replication activation, usual class: activators. 1.8% of 340,000 active; also: % of control where 0% means no effect; nearly all actives have a fitted effect of over 55% in size
#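 250 cells/well; 23 nL cpd via pin tool; 48 hr, 37 C, 5% CO2; Hoechst 40 min; imager read of total nuclear intensity, ex 405/em 500-530 nm.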
# KB-V1 cytotox: qHTS assay for MDR1-selective chemotherapeutics: Primary screen using the drug-selected MDR subline cells KB-V1; Potency, µM (highest dose often 46.1 µM), usual class: cytotoxic; 3.4% of 400,000 active; KB-V1 MDR cells viability, CellTiter-Glo, 72 h; also: % is scaled to controls: 0 for no effect and ±100 for the full control effect; nearly all actives have a fitted effect of over 60% in size
#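 In this primary screen, KB-V1 cells overexpressing P-gp are incubated with library compounds (lowest to highest concentration) for 72 h at 37 degrees C before a luminescent ATP viability read.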
# HT1080 IDH1KD tx: qHTS for induction of synthetic lethality in tumor cells producing 2HG: qHTS for the HT-1080-IDH1KD cell line; HT-1080 IDH1 knockdown viability, ATP luminescence, 48 h; Potency, µM (highest dose often 46.1 µM), for inactives: at the top dose activity, negative = toxicity, actives largely listed as cytotoxic; 2% of 360,000 active; AID 686971, 2013;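 also: 0% = DMSO wells and -100% = cell-free medium wells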
#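 Knockdown cells (IDH1KD HT-1080) received compounds 2 h after plating at 750 cells/well and were kept 48 h at 37 °C in 5% FBS RPMI. A CellTiter-Glo luminescence read gave % activity for curve fitting.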
# MCF10A rerep: A quantitative high throughput screen for small molecules that induce DNA re-replication in MCF 10a normal breast cells. Potency, µM (series often up to 46.1 µM), without a hit: at the top dose activity, positive = re-replication, hits mostly activators. MCF 10A DNA re-replication, Hoechst nuclear intensity, 48 h. 2.9% of 350,000 active; also: % of control where 0% means no effect; nearly all actives have a fitted effect of over 50% in size
# KB-3-1 tox: qHTS assay for MDR1-selective chemotherapeutics: Primary screen using the parental adenocarcinoma cell KB-3-1; Potency, µM (doses to about 46.1 µM), hits mostly cytotoxic; 1.4% of 400,000 active; KB-3-1 viability, CellTiter-Glo ATP luminescence, 72 h; AID 1347075, 2019; also: % is scaled to controls: 0 for no effect and ±100 for the full control effect; nearly all actives have a fitted effect of over 60% in size
#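 Screening of KB-3-1 cells (DMEM, 10% FBS, phenol-red free) ran from lowest to highest compound concentration; after 72 h at 37 °C viability was read luminescently and curves fitted.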
# Starred values were filed as active, the others as inactive; i = inactive; ? = inconclusive; · = no result shown. Calls follow the shape of the dose curve; as a rule, active = well fitted curve in the direction sought with a large enough effect; inconclusive = small, poorly fitted or top-dose-only effect, or another doubt; inactive = no such curve, though single readings can be large; an effect the other way counts as inactive or inconclusive. Potency is read from the fitted curve at half-maximal effect.
SMILES,HT1080NT lethal,SW480 rereplic,KB-V1 cytotox,HT1080 IDH1KD tx,MCF10A rerep,KB-3-1 tox
OC(COC(c1ccc(Cl)cc1)c1ccc(Cl)cc1)CN1CCc2ccccc2C1 (stereo not given),20.6µM*,?,i,?,18.4µM*,i
O=C(N/N=C/c1cccc2nccnc12)c1ccccc1O,?,14.6µM*,i,-22.3%,?,?
COC(=O)c1sccc1NC(=O)CSc1ccc(Cl)cc1,20.2%,5.3%,23.1µM*,8.4%,19.4%,i
O=C(Nc1ccc(S(=O)(=O)NC2=NCCCCC2)cc1)c1ccc2ccccc2n1,-1.1%,-6.8%,23.1µM*,-4.1%,15.2%,i
Cc1ccc(Cl)c(NC(=O)COC(=O)c2ccccc2C(=O)c2ccc(Cl)c([N+](=O)[O-])c2)c1Cl,?,3.66µM*,i,?,2.59µM*,?
CCOC(=O)c1c(C)[nH]c(C(=O)OC(C)C(=O)Nc2ccc(C)cc2)c1C (stereo not given),9.9%,·,i,6.1%,·,i
COc1ccc(-c2ccc(C#N)c(SCC(=O)Nc3sc4c(c3C#N)CCC4)n2)cc1OC,1.8%,2.06µM*,?,5.8%,2.91µM*,?
CCOC(=O)c1c(NC(=O)/C=C/C(=O)O)sc(C)c1-c1ccc(F)cc1,20.6µM*,0.0%,?,?,?,?
Cc1ccc(NC(=O)CN2CCN(C3CCCCC3)C(=O)C2=O)cc1C,·,·,i,·,·,i
O=C(Nc1nccs1)c1cc2c(s1)-c1ccccc1OC2,-21.6%,16.4µM*,i,-24.2%,9.2µM*,?
C/C(=N\NC(=O)c1c([N+](=O)[O-])c(C)nn1C)c1ccc(NC(=O)c2ccc(C)o2)cc1,-12.0%,?,i,-7.8%,2.1%,i
Cc1cccn2c(=O)c(/C=C(\C#N)c3nc4ccccc4n3C)c(Oc3ccc(Cl)cc3)nc12,·,·,i,·,·,?
O=C1CN(C(=O)CCCc2c[nH]c3ccccc23)c2ccccc2N1,-15.9%,0.2%,i,-0.9%,15.8µM*,i
CS(=O)(=O)N1CCc2cc(C(=O)Nc3cccc(F)c3)ccc21,·,·,i,·,·,i
Cc1ccc(Cl)cc1N1CCN(C(=O)c2cnn(C)c2C2CCN(C(=O)OC(C)(C)C)CC2)CC1,·,·,i,·,·,i
CCOC(=O)c1c(NC(=O)C(=O)N/N=C/c2ccccc2O)sc2c1CCCCC2,?,?,3.66µM*,?,-1.1%,?
O=C1OCCN1C(=O)[C@H]1[C@H](c2ccc(F)cc2)C(c2cccc(Cl)c2)=NN1c1ccccc1,-12.8%,18.4µM*,i,-24.5%,0.581µM*,i
CCOC(=O)c1ccc(Nc2nc(N3CCOCC3)nc(N3CCOCC3)n2)cc1,10.3%,?,i,?,?,i
COc1ccc(C(=O)OCc2ccccc2F)cc1S(=O)(=O)N1CCCC1,0.8%,-3.7%,16.4µM*,10.5%,4.5%,i
Cc1ccc(S(=O)(=O)N(CC(=O)Nc2ccc(F)cc2F)Cc2ccc(F)cc2)cc1,·,·,i,·,·,i
COC(=O)c1c(SC)nc2ccccc2c1OCc1ccc(C)cc1C,·,·,i,·,·,i
COc1cccc(CN(C)C(=O)c2cccc(S(=O)(=O)N3CCN(c4ccccc4)CC3)c2)c1,-13.8%,·,?,-20.8%,·,i
O=C(NCC(c1ccco1)N1CCCCC1)c1cccc(NS(=O)(=O)c2ccc(Br)cc2)c1 (stereo not given),-12.5%,3.9%,?,-16.6%,18.4µM*,i
Cc1cccc(CSc2ncnc3c2cnn3Cc2ccccc2)c1,6.4%,12.9%,14.6µM*,2.2%,?,?
O=C(CN1CCN(S(=O)(=O)c2ccc(Br)cc2)CC1)N/N=C/c1ccc(Br)s1,-20.5%,2.8%,20.6µM*,?,-6.7%,i
SMILES,HT1080NT lethal,SW480 rereplic,KB-V1 cytotox,HT1080 IDH1KD tx,MCF10A rerep,KB-3-1 tox
CC1CCc2cc(F)ccc2N1C(=O)CCC(=O)O (stereo not given),13.1%,-6.5%,i,8.6%,-0.9%,i
COc1cccc(/C=N/NC(=O)c2[nH]nc3c2CCc2ccccc2-3)c1,3.66µM*,?,?,2.06µM*,?,10.3µM*
CC(C)Cc1ccc(S(=O)(=O)Nc2cccnc2)cc1,?,4.61µM*,i,?,14.5%,i
Cc1cccc2cc3c(N)c(C(=O)N4CCc5ccccc54)sc3nc12,-29.0%,?,9.2µM*,?,?,?
COc1ccc(C)cc1NC(=O)C(Cc1ccccc1)NS(=O)(=O)c1cccs1 (stereo not given),·,·,i,·,·,i
COc1ccc2c(c1)c1c(c(=O)n(-c3ccccc3)c(=O)n1CC(=O)Nc1ccc(C)c(C)c1)n2C,·,·,i,·,·,i
Cc1ccc(NC(=O)CN2CCN(S(=O)(=O)c3ccc(C(C)C)cc3)CC2)cc1F,·,·,?,·,·,i
CC1CC(C)CN(c2nc(NCc3ccco3)nc(N)c2[N+](=O)[O-])C1 (stereo not given),3.6%,5.7%,?,7.8%,?,?
OCC(O)C[n+]1cccc(Br)c1 (stereo not given),·,·,i,·,·,?
COc1ccc(CN2C[C@@H](CO)O[C@@H](n3cnc4c(N5CCN(CCO)CC5)ncnc43)C2)cc1,2.9%,·,i,?,·,i
COc1ccc(NC(=O)CSc2nc3ccc(Nc4nc(N5CCOCC5)nc(N5CCOCC5)n4)cc3s2)cc1,1.9%,13.0%,i,2.4%,2.06µM*,i
Cc1cc2cc(C=C(C#N)C#N)c(Cl)nc2cc1C,-20.9%,?,i,?,18.4µM*,i
Nc1ncnc2c1ncn2C1O[C@H](CO)[C@@H](O)[C@@H]1O (stereo not given in full),-1.8%,-29.5%,i,0.3%,-22.8%,i
COc1cc(-c2noc(CN3CCN(c4ccccc4)CC3)n2)cc(OC)c1OC,·,·,i,·,·,i
COc1ccc(/C=N/OCC(=O)NC(c2ccccc2)c2ccccc2)cc1OC,-7.2%,0.3%,2.31µM*,-14.2%,21.2%,?
